Experimental data reported in the supplement of paper PMC11732987, “Enantioselective OTUD7B fragment discovery through chemoproteomics screening and high-throughput optimisation” (Communications Chemistry, 2025).

How the values were obtained:
Assay in all cases: log2 ratio of Biotin-Ahx-Ub-VS probe labelling (fragment/DMSO); higher = less target engagement (more negative = stronger competition), active = hit call of the paper (q ≤ 0.05, log2 ratio ≤ -1)
Conditions in all cases: compound concentration: 200 uM; treatment time: 3 h
USP19 = biological target: T1, USP19 (UniProt O94966)
T1 sequence (whole entry): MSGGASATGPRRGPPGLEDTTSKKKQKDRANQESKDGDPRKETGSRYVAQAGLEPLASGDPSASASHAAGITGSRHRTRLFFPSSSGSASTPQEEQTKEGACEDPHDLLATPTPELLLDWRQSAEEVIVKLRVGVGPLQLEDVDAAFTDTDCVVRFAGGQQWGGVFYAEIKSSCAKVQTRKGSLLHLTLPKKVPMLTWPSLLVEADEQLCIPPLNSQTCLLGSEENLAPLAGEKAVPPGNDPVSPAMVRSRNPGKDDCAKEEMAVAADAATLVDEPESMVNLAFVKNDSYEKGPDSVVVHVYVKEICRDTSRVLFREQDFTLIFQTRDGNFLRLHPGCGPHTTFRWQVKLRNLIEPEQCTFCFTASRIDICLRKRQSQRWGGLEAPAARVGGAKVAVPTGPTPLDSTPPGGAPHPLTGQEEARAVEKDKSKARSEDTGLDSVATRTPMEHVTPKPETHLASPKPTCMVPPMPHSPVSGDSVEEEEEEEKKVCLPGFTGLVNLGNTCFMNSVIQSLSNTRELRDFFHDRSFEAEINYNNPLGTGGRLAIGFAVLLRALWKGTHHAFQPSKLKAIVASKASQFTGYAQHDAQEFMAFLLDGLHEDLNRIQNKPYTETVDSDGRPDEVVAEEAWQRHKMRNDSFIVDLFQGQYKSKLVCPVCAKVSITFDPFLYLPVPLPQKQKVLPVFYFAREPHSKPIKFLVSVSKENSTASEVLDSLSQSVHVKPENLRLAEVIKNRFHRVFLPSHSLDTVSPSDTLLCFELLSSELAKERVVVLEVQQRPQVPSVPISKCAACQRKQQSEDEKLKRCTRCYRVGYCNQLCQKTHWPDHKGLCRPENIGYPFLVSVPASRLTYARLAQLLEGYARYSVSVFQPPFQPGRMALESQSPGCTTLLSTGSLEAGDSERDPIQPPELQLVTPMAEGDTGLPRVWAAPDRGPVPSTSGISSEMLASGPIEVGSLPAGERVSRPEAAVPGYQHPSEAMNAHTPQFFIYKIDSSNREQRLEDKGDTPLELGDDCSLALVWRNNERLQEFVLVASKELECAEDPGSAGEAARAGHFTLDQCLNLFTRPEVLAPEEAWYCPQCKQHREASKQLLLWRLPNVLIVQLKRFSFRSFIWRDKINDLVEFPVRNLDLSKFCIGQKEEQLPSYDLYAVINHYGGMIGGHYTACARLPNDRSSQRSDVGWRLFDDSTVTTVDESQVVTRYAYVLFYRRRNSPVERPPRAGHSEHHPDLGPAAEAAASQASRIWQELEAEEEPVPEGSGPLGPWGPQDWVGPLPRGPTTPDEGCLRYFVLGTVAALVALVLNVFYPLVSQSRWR
Summary of the method: (§1)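 Average log2 ratios of fragment over vehicle were obtained by unpaired t-test from global-median-normalised Spectronaut label-free quantities. Proteins with ≥2 unique peptides were included. HEK293T lysate (495 µg per sample) was treated in triplicate with fragment at 200 µM or vehicle for 3 h, then with Biotin-Ahx-Ub-VS at 0.5 µM final for 1 h, and labelled DUBs were NeutrAvidin-enriched and run by diaPASEF LC-MS/MS.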

USP22 = biological target: T2, USP22 (UniProt Q9UPT9)
T2 sequence (whole entry): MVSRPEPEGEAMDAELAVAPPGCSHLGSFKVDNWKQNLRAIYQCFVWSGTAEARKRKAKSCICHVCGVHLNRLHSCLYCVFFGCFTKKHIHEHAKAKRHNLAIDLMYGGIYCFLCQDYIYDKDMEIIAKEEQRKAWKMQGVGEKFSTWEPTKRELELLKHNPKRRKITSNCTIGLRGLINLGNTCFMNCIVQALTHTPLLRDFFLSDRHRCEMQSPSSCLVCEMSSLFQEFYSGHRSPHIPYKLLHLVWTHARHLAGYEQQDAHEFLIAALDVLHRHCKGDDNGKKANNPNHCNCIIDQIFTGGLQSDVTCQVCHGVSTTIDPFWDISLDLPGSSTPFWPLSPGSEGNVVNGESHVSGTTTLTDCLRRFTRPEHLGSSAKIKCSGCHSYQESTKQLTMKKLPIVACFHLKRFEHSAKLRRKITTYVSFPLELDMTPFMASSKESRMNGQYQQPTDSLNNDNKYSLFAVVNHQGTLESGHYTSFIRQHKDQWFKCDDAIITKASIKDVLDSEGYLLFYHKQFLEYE
Summary of the method: as §1

USP24 = USP24 (UniProt Q9UPU5)
Summary of the method: as §1

USP25 = biological target: T3, USP25 (UniProt Q9UHP3)
T3 sequence (whole entry): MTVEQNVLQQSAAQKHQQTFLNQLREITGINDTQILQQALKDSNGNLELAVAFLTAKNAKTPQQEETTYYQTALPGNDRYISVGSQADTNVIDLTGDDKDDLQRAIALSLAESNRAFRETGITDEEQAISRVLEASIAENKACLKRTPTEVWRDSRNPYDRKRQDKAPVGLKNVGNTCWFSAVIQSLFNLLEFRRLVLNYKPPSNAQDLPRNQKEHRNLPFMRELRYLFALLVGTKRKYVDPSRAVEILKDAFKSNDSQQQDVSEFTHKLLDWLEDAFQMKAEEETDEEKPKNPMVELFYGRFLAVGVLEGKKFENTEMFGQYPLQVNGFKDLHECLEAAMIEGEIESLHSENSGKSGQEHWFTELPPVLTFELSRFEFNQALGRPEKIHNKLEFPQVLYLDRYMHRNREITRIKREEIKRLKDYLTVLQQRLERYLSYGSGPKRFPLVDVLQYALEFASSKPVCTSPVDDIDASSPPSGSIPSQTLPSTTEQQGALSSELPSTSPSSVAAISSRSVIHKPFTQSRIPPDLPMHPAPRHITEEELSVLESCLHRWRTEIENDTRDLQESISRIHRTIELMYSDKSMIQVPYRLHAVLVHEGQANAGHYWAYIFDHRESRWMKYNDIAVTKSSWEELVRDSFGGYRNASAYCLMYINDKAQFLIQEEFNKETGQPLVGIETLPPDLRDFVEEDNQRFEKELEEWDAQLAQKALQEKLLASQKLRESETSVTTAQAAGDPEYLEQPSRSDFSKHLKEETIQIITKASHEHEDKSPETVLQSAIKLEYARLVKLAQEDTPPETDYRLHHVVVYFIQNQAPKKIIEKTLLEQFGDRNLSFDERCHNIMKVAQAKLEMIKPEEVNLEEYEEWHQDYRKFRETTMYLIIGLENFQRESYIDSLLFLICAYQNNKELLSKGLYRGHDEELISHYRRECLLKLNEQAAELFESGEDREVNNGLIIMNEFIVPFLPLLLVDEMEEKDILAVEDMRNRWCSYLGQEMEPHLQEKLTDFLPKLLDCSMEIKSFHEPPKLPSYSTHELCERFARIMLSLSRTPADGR
Summary of the method: as §1

USP28 = biological target: T4, USP28 (UniProt Q96RU2)
T4 sequence (whole entry): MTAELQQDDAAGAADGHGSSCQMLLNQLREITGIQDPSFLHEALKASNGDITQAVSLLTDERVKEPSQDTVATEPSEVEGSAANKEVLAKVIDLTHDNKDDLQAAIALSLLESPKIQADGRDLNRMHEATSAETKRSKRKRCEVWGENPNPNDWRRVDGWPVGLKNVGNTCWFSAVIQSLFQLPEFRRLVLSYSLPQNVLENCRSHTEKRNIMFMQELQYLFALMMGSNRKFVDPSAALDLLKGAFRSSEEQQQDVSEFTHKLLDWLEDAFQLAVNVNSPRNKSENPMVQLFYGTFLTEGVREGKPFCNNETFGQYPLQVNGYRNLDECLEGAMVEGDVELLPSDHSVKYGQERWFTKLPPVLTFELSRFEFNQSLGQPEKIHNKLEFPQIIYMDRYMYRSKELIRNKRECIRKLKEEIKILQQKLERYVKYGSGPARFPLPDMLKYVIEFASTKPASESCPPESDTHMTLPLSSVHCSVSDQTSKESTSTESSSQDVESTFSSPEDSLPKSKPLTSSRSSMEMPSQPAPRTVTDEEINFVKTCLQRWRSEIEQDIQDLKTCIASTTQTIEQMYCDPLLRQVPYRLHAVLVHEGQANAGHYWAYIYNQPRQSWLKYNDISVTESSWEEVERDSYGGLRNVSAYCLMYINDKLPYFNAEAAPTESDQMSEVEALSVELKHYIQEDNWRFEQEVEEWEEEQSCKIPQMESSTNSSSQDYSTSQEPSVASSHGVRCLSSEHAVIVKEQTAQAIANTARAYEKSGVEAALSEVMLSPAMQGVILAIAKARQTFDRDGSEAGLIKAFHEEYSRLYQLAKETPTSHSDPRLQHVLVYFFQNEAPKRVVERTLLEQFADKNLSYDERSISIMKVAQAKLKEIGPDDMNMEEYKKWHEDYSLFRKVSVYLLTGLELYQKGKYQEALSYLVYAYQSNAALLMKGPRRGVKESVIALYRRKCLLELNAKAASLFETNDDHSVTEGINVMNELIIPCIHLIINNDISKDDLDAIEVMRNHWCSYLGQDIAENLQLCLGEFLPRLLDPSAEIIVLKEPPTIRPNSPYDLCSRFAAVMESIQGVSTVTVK
Summary of the method: as §1

Measured: log2 ratio of Biotin-Ahx-Ub-VS probe labelling

Chain of USP24 (Q9UPU5 whole entry): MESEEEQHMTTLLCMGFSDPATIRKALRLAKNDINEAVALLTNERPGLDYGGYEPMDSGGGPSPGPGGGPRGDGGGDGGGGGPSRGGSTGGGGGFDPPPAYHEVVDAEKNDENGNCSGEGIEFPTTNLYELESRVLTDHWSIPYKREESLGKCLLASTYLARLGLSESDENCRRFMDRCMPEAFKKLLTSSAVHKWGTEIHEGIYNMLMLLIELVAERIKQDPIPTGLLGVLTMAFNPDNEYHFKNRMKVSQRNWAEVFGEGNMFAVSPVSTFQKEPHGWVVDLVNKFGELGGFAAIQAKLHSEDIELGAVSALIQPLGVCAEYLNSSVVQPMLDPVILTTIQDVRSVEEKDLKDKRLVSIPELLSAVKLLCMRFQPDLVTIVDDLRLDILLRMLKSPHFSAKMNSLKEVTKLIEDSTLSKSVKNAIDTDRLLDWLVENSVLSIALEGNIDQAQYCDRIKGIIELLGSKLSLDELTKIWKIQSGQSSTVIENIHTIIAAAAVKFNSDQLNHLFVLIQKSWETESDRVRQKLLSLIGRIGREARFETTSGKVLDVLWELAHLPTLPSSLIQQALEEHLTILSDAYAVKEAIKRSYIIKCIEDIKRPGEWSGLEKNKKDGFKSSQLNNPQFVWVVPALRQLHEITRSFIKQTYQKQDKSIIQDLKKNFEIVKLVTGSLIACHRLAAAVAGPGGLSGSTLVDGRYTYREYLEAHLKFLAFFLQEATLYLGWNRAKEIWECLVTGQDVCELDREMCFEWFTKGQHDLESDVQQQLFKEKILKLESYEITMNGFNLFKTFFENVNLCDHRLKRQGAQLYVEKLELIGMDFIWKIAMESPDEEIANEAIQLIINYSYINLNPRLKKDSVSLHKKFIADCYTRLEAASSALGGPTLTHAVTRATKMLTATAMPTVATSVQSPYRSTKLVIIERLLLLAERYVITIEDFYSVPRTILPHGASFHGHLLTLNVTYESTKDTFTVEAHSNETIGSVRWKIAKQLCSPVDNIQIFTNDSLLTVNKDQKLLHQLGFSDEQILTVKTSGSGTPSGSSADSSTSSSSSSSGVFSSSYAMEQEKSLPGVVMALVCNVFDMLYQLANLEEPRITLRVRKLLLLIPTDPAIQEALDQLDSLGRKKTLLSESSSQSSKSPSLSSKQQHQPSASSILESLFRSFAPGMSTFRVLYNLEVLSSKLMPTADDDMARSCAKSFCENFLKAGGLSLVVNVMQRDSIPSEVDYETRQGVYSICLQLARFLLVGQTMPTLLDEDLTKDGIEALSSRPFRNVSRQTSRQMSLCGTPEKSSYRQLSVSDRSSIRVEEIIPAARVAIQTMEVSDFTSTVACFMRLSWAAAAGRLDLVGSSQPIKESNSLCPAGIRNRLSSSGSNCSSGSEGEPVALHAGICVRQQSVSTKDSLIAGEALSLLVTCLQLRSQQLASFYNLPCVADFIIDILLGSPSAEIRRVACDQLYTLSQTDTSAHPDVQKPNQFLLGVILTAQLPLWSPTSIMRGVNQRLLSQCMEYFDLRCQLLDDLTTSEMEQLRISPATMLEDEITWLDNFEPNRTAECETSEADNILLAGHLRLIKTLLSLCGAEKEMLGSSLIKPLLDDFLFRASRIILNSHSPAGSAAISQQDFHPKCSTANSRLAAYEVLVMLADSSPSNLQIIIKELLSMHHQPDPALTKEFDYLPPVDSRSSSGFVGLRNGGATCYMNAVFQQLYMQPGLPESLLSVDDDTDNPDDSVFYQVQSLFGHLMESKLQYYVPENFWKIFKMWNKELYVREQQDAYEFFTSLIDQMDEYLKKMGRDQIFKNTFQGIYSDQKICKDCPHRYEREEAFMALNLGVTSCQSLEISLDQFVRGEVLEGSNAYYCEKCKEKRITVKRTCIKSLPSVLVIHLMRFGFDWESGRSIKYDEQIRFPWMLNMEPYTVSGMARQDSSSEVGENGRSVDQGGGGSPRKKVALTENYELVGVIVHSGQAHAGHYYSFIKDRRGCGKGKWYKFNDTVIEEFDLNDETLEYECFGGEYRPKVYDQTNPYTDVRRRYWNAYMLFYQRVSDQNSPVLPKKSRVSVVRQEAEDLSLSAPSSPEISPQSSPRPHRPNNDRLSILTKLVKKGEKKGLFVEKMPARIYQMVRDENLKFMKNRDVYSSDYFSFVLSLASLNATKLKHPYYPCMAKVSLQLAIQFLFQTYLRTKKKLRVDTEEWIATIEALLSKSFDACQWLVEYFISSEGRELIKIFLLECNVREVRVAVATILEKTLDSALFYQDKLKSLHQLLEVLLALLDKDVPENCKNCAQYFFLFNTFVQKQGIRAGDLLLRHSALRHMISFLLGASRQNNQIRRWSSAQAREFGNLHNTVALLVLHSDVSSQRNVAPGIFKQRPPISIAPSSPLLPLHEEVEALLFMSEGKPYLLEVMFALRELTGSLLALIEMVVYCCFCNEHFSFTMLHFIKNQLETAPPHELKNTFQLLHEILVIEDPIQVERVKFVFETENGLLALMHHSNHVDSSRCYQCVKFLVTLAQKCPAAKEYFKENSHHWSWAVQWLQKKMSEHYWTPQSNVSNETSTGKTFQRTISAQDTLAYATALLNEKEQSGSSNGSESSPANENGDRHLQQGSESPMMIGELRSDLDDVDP

Cc1cc(Cl)ccc1NC(=O)CCl
inactive: USP19 -0.055 | USP22 -0.467 | USP24 -0.224 | USP25 -0.208 | USP28 -0.682
